Measurements: the supplement of paper PMC10849652
Targets with a hit are over-represented here; the source holds about 8,800 in all. About 0.5% of all pairs of compound and target were hits. Unmarked numbers belong to inactive results.

What was measured:
Assay in all cases: log2 fold change, soluble protein after heating vs DMSO (PISA); higher = thermal stabilisation; K562 lysate, 10 uM; active = over 0.2 and 3.5 SD of the protein, either way, in both replicates (recomputed)
[1] = compound: C/C(=N\NC(=O)C1=CC(=CC=C1)S(=O)(=O)N2CCOCC2)/C3=C(C=CC(=C3)Cl)O
How it was run: (§1)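 A 30 min treatment with 10 μM compound was applied to crude K562 extract at 1 mg/mL protein in PBS pH 7.4 with 1 mM MgCl2. Heating for 3 min spanned 48°C-58°C, after which aliquots were pooled, adjusted to 0.5% NP-40 at 4°C and spun at 21,000xg for 90 min. TMTpro 16plex LC-MS/MS of the supernatant, with channel sums equalised, gave values recorded as log-two fold change in thermal stability against solvent controls, from duplicates.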

[2] = compound: C1=CC2=C(C=CC(=C2)/C=C\3/C(=O)NC(=NCC4=CC=CS4)S3)N=C1
How it was run: as §1

[3] = compound: C1=CC2=NC=CN=C2C=C1/C=C/3\C(=O)NC(=O)S3
How it was run: as §1

[4] = compound: C1=CC=C(C=C1)C2=NC(=C(N2)C3=CC=NC=C3)C4=CC(=C(C=C4)Cl)O
How it was run: as §1

[5] = compound: C1=CC=C2C(=C1)C3=NNC4=CC=CC(=C43)C2=O
How it was run: as §1

[6] = compound: C1CCN(C1)C(=O)NC2=CC=CC(=C2)NC3=NC=C(C(=N3)NCCC4=CN=CN4)Br
How it was run: as §1

[7] = compound: C1CN(CCC1(CC2=CC=C(C=C2)Cl)N)C3=NC=NC4=C3C=CN4
How it was run: as §1

IRAK-1-4 Inhibitor I = compound: C1COCCN1CCN2C3=CC=CC=C3N=C2NC(=O)C4=CC(=CC=C4)[N+](=O)[O-] [IRAK-1-4 Inhibitor I]
How it was run: as §1

ibrutinib = compound: C=CC(=O)N1CCC[C@@H](n2nc(-c3ccc(Oc4ccccc4)cc3)c3c(N)ncnc32)C1 [ibrutinib]
How it was run: as §1

[8] = compound: CC(=O)c1cnc2ccc(-c3cc(Cl)c(O)c(Cl)c3)nc2c1N[C@H]1CC[C@H](CN(C)C)CC1
How it was run: as §1

ralimetinib = compound: CC(C)(C)Cn1c(N)nc2ccc(-c3[nH]c(C(C)(C)C)nc3-c3ccc(F)cc3)nc21 [ralimetinib]
How it was run: as §1

[9] = compound: CC(C)(O)CC(=O)NCCn1ccc2ncnc(Nc3ccc(Oc4cccc(C(F)(F)F)c4)c(Cl)c3)c21
How it was run: as §1

[10] = compound: CC1=C(C(CC(=O)N1)C2=CC=C(C=C2)C(F)(F)F)C(=O)NC3=C(C=C4C(=C3)C=NN4)F
How it was run: as §1

[11] = compound: CC1=C(C2=C(C=C1)C(=O)C3=CC=CC=C3N2CCCN)C
How it was run: as §1

[12] = compound: CC1=C(C=C(C=C1)NC(=O)C2=CC(=CC=C2)C(C)(C)C#N)NC3=CC4=C(C=C3)N=CN(C4=O)C
How it was run: as §1

[13] = compound: CC1=C(C=C(C=C1)NC(=O)C2=CC(=CC=C2)N(C)C)NC(=O)C3=CC=C(C=C3)O
How it was run: as §1

[14] = compound: CC1=CC=C(C=C1)SC2=C3C=C(SC3=CN=C2)C(=O)N
How it was run: as §1

erlotinib = compound: C#Cc1cccc(Nc2ncnc3cc(OCCOC)c(OCCOC)cc23)c1 [erlotinib]
How it was run: as §1

[15] = compound: C1=CC(=CC=C1C2=NC3=C(N2)C=C(C=C3)C(=O)N)OC4=CC=C(C=C4)Cl
How it was run: as §1

[16] = compound: CC(C)C1=C2N=C(C=C(N2N=C1)NCC3=CC=CC=C3)NCCCCCCN
How it was run: as §1

Sequence of UniProt Q7L7V1 (Q7L7V1 whole entry, looked up): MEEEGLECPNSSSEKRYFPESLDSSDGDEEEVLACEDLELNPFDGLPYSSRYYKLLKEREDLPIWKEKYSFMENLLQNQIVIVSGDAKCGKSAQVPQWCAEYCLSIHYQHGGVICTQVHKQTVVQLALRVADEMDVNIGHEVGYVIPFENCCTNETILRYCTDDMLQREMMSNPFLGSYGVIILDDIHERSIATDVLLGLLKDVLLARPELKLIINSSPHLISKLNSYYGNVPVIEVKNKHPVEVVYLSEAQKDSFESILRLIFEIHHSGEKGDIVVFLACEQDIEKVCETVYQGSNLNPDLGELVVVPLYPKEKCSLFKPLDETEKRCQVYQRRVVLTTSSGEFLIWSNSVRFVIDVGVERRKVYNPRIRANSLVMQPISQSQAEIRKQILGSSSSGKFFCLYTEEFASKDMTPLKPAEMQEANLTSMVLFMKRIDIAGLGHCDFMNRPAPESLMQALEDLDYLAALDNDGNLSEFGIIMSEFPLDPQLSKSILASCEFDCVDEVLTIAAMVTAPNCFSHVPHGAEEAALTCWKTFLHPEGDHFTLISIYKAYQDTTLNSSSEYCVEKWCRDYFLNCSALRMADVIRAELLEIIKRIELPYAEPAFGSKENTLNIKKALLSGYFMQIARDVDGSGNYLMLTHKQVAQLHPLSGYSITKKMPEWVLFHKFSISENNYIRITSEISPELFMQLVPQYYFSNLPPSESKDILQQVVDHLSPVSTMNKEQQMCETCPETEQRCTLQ
Sequence of UniProt Q9Y600 (Q9Y600 whole entry, looked up): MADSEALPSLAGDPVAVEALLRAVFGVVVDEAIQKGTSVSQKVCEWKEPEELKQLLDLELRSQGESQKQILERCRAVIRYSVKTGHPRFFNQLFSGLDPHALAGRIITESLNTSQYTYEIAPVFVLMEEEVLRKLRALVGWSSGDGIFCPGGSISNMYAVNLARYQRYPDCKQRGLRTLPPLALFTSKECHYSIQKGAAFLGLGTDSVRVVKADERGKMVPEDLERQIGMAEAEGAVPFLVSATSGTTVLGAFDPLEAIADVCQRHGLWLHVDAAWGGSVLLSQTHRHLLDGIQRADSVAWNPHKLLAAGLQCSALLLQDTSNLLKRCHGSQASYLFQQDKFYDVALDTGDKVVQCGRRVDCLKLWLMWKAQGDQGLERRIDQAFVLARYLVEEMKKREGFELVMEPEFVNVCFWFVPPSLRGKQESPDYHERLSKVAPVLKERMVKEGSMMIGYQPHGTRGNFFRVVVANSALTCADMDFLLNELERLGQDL
Sequence of UniProt P48730 (P48730 whole entry, looked up): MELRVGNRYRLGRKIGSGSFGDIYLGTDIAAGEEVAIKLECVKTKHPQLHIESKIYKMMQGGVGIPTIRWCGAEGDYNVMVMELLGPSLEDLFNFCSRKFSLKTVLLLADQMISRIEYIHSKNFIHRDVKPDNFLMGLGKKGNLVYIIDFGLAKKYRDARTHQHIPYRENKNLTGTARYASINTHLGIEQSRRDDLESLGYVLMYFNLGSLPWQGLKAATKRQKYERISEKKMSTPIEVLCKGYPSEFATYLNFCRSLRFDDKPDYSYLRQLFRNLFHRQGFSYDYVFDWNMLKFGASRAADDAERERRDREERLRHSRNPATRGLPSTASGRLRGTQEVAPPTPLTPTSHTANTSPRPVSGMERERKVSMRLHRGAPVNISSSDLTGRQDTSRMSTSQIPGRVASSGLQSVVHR
Sequence of UniProt Q7Z460 (Q7Z460 whole entry, looked up): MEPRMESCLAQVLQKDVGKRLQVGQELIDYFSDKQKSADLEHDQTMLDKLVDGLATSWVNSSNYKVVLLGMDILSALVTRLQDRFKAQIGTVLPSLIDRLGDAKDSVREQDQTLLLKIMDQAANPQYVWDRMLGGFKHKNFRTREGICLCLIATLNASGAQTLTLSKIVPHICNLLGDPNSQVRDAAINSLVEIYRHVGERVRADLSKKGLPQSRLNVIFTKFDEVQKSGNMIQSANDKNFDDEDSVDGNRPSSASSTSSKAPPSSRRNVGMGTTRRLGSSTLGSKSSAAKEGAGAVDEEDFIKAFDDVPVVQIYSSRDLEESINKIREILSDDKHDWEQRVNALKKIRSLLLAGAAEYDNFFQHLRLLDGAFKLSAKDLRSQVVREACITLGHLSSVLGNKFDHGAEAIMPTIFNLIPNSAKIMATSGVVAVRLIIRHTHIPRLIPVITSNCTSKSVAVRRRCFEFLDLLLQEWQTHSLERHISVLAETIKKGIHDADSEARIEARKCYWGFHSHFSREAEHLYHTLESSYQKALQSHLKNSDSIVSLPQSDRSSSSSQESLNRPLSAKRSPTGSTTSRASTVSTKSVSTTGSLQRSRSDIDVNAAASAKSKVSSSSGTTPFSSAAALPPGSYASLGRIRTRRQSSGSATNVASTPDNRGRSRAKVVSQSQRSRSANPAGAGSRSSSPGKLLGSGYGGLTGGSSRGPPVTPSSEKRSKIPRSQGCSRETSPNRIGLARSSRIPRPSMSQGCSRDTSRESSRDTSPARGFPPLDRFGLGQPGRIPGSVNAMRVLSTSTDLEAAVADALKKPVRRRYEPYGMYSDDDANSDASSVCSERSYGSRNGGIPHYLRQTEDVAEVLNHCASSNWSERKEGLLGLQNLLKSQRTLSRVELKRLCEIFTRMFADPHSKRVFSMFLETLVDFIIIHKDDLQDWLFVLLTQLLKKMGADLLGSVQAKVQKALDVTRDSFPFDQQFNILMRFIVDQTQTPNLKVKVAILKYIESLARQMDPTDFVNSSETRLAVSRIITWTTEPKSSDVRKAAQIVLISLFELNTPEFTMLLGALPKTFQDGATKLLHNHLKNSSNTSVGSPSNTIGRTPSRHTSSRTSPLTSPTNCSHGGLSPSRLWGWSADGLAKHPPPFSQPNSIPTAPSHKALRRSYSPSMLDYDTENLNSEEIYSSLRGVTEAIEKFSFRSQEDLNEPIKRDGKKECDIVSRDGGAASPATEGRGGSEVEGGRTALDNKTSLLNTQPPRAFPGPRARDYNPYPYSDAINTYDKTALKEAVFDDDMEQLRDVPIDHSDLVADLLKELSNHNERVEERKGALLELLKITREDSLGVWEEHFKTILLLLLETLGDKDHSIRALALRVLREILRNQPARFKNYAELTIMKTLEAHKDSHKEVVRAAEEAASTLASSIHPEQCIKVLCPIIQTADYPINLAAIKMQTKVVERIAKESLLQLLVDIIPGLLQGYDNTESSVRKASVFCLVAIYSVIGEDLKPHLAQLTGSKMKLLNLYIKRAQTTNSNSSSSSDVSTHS
Sequence of UniProt Q9NYP3 (Q9NYP3 whole entry, looked up): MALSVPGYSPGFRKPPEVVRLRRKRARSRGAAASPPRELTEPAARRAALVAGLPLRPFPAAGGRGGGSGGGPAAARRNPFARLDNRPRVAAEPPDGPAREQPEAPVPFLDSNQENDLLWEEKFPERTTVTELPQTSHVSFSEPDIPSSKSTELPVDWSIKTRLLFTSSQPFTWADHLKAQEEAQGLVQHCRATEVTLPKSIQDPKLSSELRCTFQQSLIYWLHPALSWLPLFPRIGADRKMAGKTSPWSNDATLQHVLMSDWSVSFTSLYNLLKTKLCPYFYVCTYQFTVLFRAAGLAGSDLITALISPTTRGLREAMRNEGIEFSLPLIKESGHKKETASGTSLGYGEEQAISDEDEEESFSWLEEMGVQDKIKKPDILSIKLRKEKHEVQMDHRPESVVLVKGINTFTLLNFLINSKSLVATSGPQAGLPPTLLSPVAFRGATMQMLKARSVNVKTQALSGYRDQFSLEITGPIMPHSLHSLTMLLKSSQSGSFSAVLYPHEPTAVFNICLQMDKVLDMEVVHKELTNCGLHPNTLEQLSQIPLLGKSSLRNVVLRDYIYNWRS
Sequence of UniProt P51530 (P51530 whole entry, looked up): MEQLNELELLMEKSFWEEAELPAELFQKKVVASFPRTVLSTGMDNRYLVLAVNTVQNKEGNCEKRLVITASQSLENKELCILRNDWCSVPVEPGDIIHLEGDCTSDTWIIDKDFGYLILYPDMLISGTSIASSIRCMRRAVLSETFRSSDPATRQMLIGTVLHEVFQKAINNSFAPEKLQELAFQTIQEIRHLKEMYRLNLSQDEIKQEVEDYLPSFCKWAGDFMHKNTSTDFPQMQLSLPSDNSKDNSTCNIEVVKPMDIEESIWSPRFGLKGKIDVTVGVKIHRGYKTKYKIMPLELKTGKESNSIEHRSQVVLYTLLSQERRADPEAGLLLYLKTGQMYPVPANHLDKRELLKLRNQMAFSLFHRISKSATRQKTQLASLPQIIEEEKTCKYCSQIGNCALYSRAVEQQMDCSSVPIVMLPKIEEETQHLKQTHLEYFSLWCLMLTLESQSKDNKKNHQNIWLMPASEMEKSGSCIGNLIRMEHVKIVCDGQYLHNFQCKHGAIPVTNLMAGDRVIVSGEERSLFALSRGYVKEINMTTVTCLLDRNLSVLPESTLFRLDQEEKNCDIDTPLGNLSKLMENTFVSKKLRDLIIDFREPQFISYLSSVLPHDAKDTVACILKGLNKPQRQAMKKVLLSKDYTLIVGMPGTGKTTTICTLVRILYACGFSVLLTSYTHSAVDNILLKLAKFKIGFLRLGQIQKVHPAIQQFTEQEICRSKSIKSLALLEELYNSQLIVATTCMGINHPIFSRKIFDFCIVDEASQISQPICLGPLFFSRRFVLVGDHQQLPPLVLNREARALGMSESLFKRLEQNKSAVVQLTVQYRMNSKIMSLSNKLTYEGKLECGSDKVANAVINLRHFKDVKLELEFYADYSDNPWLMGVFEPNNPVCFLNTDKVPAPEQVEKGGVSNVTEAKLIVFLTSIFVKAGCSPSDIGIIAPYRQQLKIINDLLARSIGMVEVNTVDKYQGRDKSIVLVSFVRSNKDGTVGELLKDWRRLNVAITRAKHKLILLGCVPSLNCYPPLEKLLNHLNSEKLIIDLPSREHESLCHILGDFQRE
Sequence of UniProt Q9BW66 (Q9BW66 whole entry, looked up): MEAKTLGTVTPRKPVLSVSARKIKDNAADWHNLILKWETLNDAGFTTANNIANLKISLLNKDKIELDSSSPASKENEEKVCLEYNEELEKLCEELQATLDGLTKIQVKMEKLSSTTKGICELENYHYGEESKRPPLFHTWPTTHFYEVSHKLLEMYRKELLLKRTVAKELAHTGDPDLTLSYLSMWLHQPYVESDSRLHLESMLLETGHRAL

| Target | log2 fold change [1] | log2 fold change [2] | log2 fold change [3] | log2 fold change [4] | log2 fold change [5] | log2 fold change [6] | log2 fold change [7] | log2 fold change (IRAK-1-4 Inhibitor I) | log2 fold change (ibrutinib) | log2 fold change [8] | log2 fold change (ralimetinib) | log2 fold change [9] | log2 fold change [10] | log2 fold change [11] | log2 fold change [12] | log2 fold change [13] | log2 fold change [14] | log2 fold change (erlotinib) | log2 fold change [15] | log2 fold change [16] |
| --- | --- | --- | --- | --- | --- | --- | --- | --- | --- | --- | --- | --- | --- | --- | --- | --- | --- | --- | --- | --- |
| CINP isoform 3 (UniProt Q9BW66) | 0.016 | 0.015 | -0.015 | 0.081 | -0.102 | -0.015 | -0.056 | 0.074 | 0 | -0.012 | 0.047 | -0.051 | 0.072 | -0.168 | 0.039 | 0.009 | -0.005 |  |  |  |
| CIC (UniProt I3L1Q4) |  |  | -0.03 |  |  |  |  |  | 0.005 |  |  |  |  |  |  |  |  |  |  |  |
| CSNK1D (UniProt P48730) | -0.32 | -0.06 | 0.039 | 0.124 | 0.415 (active) | -0.031 | 0.013 | -0.048 | -0.086 | 0.494 (active) | -0.038 | -0.112 | 0.245 | -0.151 | -0.001 | -0.143 | 0.179 |  |  |  |
| DONSON (UniProt Q9NYP3) |  |  | 0.014 | 0.06 |  |  |  | -0.021 | 0.059 | 0.002 | -0.033 | 0.074 | -0.071 | -0.037 | 0.062 | -0.096 | -0.013 | 0 | 0.051 | -0.022 |
| CLASP1 isoform 4 (UniProt Q7Z460) | -0.041 | -0.262 |  |  | -0.029 |  |  |  |  |  |  |  | -0.226 |  |  |  |  | 0.199 | 0.04 | -0.124 |
| CNOT2 (UniProt F8VRS8) |  |  |  |  |  |  |  |  |  |  |  |  |  |  |  |  |  | 0.307 | 0.101 | -0.001 |
| DHX32 (UniProt Q7L7V1) | -0.091 | -0.052 |  | 0.013 | 0.038 | -0.145 | 0.044 | 0.036 |  |  | 0.096 | -0.144 | 0.016 |  | -0.023 | 0.017 |  | -0.083 | 0.098 | -0.387 (active) |
| DNA2 (UniProt P51530) | 0.071 | -0.163 |  | -0.032 | 0.044 | 0.027 | 0.077 | -0.033 |  |  | 0.016 | 0.029 | -0.007 | 0.002 | -0.02 | 0.001 |  | -0.019 | -0.054 | -0.06 |
| CSAD isoform 3 (UniProt Q9Y600) |  |  | -0.115 | 0.044 |  |  |  | -0.02 | -0.224 |  | -0.019 | -0.048 |  |  | -0.027 | -0.033 |  | -0.02 | 0.064 | 0.041 |
| CLIP1, A0A3B3ITA2 | 0.025 | 0.004 |  | -0.039 | -0.103 |  |  | 0.121 |  |  | 0.156 | -0.173 |  |  | 0.019 | -0.215 |  |  |  |  |
